Bioassay records (PubChem)
The sample as a whole holds a higher share of hits than the screen did.
Shiga toxin inh: inhibitors of Shiga toxin in Vero cells; Vero cells, Shiga toxin protein synthesis inhibition reporter; inhibition, % at 38.7 µM; hit rate 9.2% among 290,000; in the data active = inhibition mostly above about 28%, no sharp cut-off; inactive = mostly below about 43%
Giardia FBPA inh: Giardia lamblia aldolase inhibition | purified Giardia FBPA | Potency, µM (highest dose often 59.6 µM), hits mostly inhibitors | hit rate 0.71% among 290,000 | AID 2451; note: nearly all actives have a fitted effect of over 55% in size
Target sequence (A8B2U2 whole entry, looked up): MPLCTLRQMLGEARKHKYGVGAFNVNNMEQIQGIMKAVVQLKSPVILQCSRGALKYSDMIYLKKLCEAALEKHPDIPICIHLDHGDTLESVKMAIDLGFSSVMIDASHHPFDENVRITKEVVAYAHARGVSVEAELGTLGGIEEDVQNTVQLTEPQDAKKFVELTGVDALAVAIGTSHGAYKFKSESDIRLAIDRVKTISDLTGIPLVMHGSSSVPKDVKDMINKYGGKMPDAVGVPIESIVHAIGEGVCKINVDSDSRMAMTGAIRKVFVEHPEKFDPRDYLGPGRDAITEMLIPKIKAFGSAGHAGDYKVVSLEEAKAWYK
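40 nM FBPA preincubated 10 min at RT with compound (up to 57.5 uM final), then substrate plus GAPDH/TPI/NAD/arsenate coupling and diaphorase/resazurin added. Fluorescence read after 20 min at RT, 525/598 nm.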
CHX counter: counter-screen for Shiga toxin inhibitors: cycloheximide protein synthesis inhibition. max response, %. hit rate 12% among 300,000. cell reporter, cycloheximide protein synthesis inhibition counterscreen; in the data active = max response mostly above about 13%, no sharp cut-off; inactive = mostly below about 14%; note: read at 38.3 µM for the half of the compounds with a filed dose
Sm TGR inh: inhibitors of Schistosoma mansoni thioredoxin glutathione reductase; Q962Y6; purified TGR, DTNB reduction, TNB absorbance 405 nm; Potency, µM (doses to about 114 µM), hits mostly inhibitors; hit rate 3% among 360,000; AID 485364; note: nearly all actives have a fitted effect of over 60% in size
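First, TGR (20 nM dispensed) and NADPH were mixed with compound. Second, a 15 min room-temperature incubation followed. Third, further NADPH and then DTNB were added to start the reaction. Finally, TNB absorbance was monitored kinetically.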
TbPYK inhibitor: blocks Trypanosoma brucei pyruvate kinase; Q57TT1; TbPYK enzyme, Kinase-Glo Plus ATP luminescence, 45 min; Potency, µM (titrated, usually from 76.8 µM), actives largely listed as inhibitors; hit rate 0.12% among 410,000; AID 624173; note: nearly all actives have a fitted effect of over 50% in size
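Enzyme and substrate buffer are dispensed first and compound is pin-transferred. ADP at 130 uM final then starts the reaction, which runs 45 min at room temperature. Detection reagent is added for 10 min before luminescence is imaged.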
LmPK inhibitor: inhibitors of Leishmania mexicana pyruvate kinase | Q27686 | purified LmPK, Kinase-Glo ATP luminescence, 1 h | Potency, µM (top dose mostly 57.5 µM), hits mostly inhibitors | hit rate 0.37% among 290,000
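Pyruvate kinase activity monitored as ATP production (luciferase luminescence). Conditions: 0.1 nM enzyme, 0.5 mM PEP, 0.1 mM ADP, 1 h, RT; normalized against uninhibited and no-enzyme wells.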
Of the large screens only hits and unclear results are named; the others gave an inactive call. Unless noted, calls come from the whole dose curve; as a rule, active = well fitted curve in the direction sought with a large enough effect; inconclusive = small, poorly fitted or top-dose-only effect, or another doubt; inactive = no such curve, though single readings can be large; an effect the other way counts as inactive or inconclusive.

CCc1nnc(NC(=O)CSc2nc3c(cc2C#N)CCC3)s1	Shiga toxin inh 70.2, CHX counter 32.0
Cc1ccc(C(=O)c2cc3ccccc3o2)cc1	Shiga toxin inh 93, CHX counter 55
Nc1nc(=S)c2ncn(C3OC(CO)CC3O)c2[nH]1 (stereo not drawn)	none (no result: Shiga toxin inh, Giardia FBPA inh, CHX counter, Sm TGR inh, LmPK inhibitor)
CC(=O)c1ccc(N2CCN(C(=O)c3ccco3)CC2)c(F)c1	Shiga toxin inh 59, CHX counter 48, Sm TGR inh inconclusive
COc1ccc(/C=N/Nc2nc3ccccc3[nH]2)c(OC)c1OC	Shiga toxin inh 141, CHX counter 41
O=C(CSc1nc(=O)[nH]c2c1CCCC2)NCc1ccccc1	none (no result: Shiga toxin inh, Giardia FBPA inh, CHX counter, LmPK inhibitor)
Cc1cc(-n2c(C)cc(C(=O)CSc3nnc4sc5ccccc5n34)c2C)no1	Shiga toxin inh 87, CHX counter 24
FC(F)(F)c1ccnc(N2CCN(Cc3cnc(-c4ccccc4)[nH]3)CC2)c1	Shiga toxin inh 61, CHX counter 63
CSc1nncc(/C(C)=N\Nc2cccc(C)c2)n1	none
CCCCN1CC(N(C)CCN(C)C)CS1(=O)=O (stereo not drawn)	none (no result: Shiga toxin inh, Giardia FBPA inh, CHX counter, Sm TGR inh, LmPK inhibitor)
C(=C\c1nc(-c2ccccc2)no1)/c1ccccc1	Shiga toxin inh 47.8, CHX counter 29.7
COc1ccccc1-n1c(Cc2cccs2)n[nH]c1=S	TbPYK inhibitor inconclusive
Cn1cc(Br)c(C(=O)Nc2ccc3c(C(F)(F)F)cc(=O)oc3c2)n1	none (no result: Giardia FBPA inh)
COc1ccc(CNC(=O)/C=C/C(=O)O)cc1OC	Giardia FBPA inh inconclusive, Sm TGR inh inconclusive
CCOC(=O)C(C)Sc1nc(=O)n2cccc(C)c2n1 (stereo not drawn)	none
COc1ccc(/C=N/NC(=O)c2cc(O)c(O)c(O)c2)cc1Cn1cc([N+](=O)[O-])cn1	Giardia FBPA inh inconclusive, Sm TGR inh inconclusive
O=C(O)c1ccccc1C(=O)c1ccc(Oc2ccccc2)cc1	Giardia FBPA inh inconclusive
O=C(CSc1ccc(-c2cccs2)nn1)c1cccs1	Shiga toxin inh 104, CHX counter 46
Cc1ccc(-c2csc(/C(C#N)=C(\O)CCl)n2)cc1	Shiga toxin inh 93, CHX counter 33, Sm TGR inh 18µM
Cc1nc2ccccc2c(=O)n1-c1nccs1	none (no result: Shiga toxin inh, Giardia FBPA inh, CHX counter, Sm TGR inh, LmPK inhibitor)
Cc1c(C(=O)Nc2ccccc2)oc2c1C(=O)CC(C)(C)C2	Shiga toxin inh 82, CHX counter 33
COc1ccc(/C=N/N2CCN(c3ccccc3OC)CC2)cc1OC	CHX counter 17
COc1cc(NS(=O)(=O)c2ccc(Nc3nc(-c4cccc([N+](=O)[O-])c4)cs3)cc2)nc(OC)n1	none
O=C(Nc1cc2c(cc1[N+](=O)[O-])OCCO2)c1cccnc1	none (no result: Shiga toxin inh, Giardia FBPA inh, CHX counter, Sm TGR inh, LmPK inhibitor)
O=C(Nc1cccc2ccccc12)N1CCN(c2ncccn2)CC1	Giardia FBPA inh inconclusive
Cc1ccc(CNC(=O)CSc2ncccn2)cc1	Shiga toxin inh 43.5, CHX counter 24.5
COc1ccccc1/C=C/CN1CCC(Oc2cc(C(=O)NC3CC3)ccc2OC)CC1	none (no result: Giardia FBPA inh)
C/C(CC(=O)Nc1cc(C)ccn1)=N\NC(=O)c1ccc(C(C)(C)C)cc1	none
CCCCNC(=O)c1ccc(NC(=O)C2CCCO2)cc1 (stereo not drawn)	CHX counter 10.8
COc1ccc2cc(C(=O)C3CCCN(C(=O)c4cnn(C(C)C)c4)C3)ccc2c1 (stereo not drawn)	TbPYK inhibitor inconclusive
Cc1cc(=O)[nH]c(SCc2nc3ccc([N+](=O)[O-])cc3[nH]2)n1	none
C=CCNC(=O)COc1ccc(Oc2ccccc2)cc1	Shiga toxin inh 64.2, CHX counter 51.7
Cc1cc(C)cc(C(=O)Nc2ccc(N3CCCC3)cc2)c1	Shiga toxin inh 72, CHX counter 50, Sm TGR inh inconclusive
CCCC[C@@H](C)/C=C(C)/C=C(\C)C(=O)NC1=C[C@@](O)(/C=C/C=C/C=C/C(=O)NC2=C(O)CCC2=O)[C@@H]2O[C@@H]2C1=O	none (no result: Sm TGR inh, TbPYK inhibitor, LmPK inhibitor)
COc1ccccc1-n1cc(-c2ccc([N+](=O)[O-])cc2)[nH]c1=S	TbPYK inhibitor inconclusive
Cn1c(O)c(C=Nc2ccc(Br)cc2)sc1=O	Shiga toxin inh 80, CHX counter 45
Cc1cc(C(=O)c2cnc(/N=C/N(C)C)s2)cc(C)c1O	none
COc1cc(NC(=O)c2cc(-c3ccco3)on2)c(OC)cc1Cl	none
CCC1CCc2nc3sc(C(=O)Nc4ccc(F)cc4F)c(N)c3cc2C1 (stereo not drawn)	none (no result: Shiga toxin inh, Giardia FBPA inh, CHX counter, LmPK inhibitor)
Cc1cccc2cc(C(c3nnnn3CC3CCCO3)N3CCCC4(CCCCC4)C3)c(=O)[nH]c12 (stereo not drawn)	none (no result: TbPYK inhibitor)
NC(=O)c1cccc(C[C@H](C(=O)O)N2C(=O)c3ccc(C(=O)O)cc3C2=O)c1	none (no result: TbPYK inhibitor, LmPK inhibitor)
COc1ccc(CCNC(=O)C(C)SCc2ccccc2)cc1 (stereo not drawn)	none
COc1ccc2ncc(OC(C)=O)cc2c1	CHX counter 14.0
CCN(Cc1ccncc1)C(=O)c1cc(COc2c(C)cccc2C)on1	Shiga toxin inh 41, CHX counter 11
O=c1c2ccccc2oc2cc(NCCCn3ccnc3)ccc12	Shiga toxin inh 23.6, CHX counter 23.8
O=C(N/N=C/C(Br)=C/c1ccccc1)c1cnccn1	Shiga toxin inh 99, CHX counter 50
Cc1ccc(CNC(=O)Nc2ccccc2)n1C	CHX counter 17, Sm TGR inh 28µM
Cc1ccccc1Nc1nc(N)c2ccccc2n1	Shiga toxin inh 52, CHX counter 21, TbPYK inhibitor inconclusive, LmPK inhibitor inconclusive (no result: Sm TGR inh)
Nc1c(-c2ccccc2Cl)cnn1-c1cccc([N+](=O)[O-])c1	none (no result: TbPYK inhibitor)
CCOC(=O)[C@]12CCC=C1N(Cc1ccc(Cl)cc1Cl)C(=O)[C@H](CC(=O)NCC1CCCCC1)C2	none (no result: Shiga toxin inh, Giardia FBPA inh, CHX counter, Sm TGR inh, LmPK inhibitor)
